{
  "source": "the supplement of paper PMC6411743",
  "note": "± gives the standard deviation of the averaged measurements. The full data set covers some 6,500 targets. This sample favours those with the largest changes.",
  "data": [
    {"compound": "Nc1ncnc2c1ncn2[C@@H]1O[C@H](COP(=O)(O)OP(=O)(O)OP(=O)(O)O)[C@@H](O)[C@H]1O [adenosine triphosphate]", "experiment": "NP40-soluble protein abundance relative to vehicle (solubility fold change) (ratio); higher = more soluble protein in presence of ATP", "conditions": "concentration: 1mM", "summary_of_the_method": "(§1)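 Crude Jurkat lysate, prepared by Dounce homogenisation, was exposed to eight concentrations from 0.1 to 10 mM for 10 min at room temperature and then 3 min at 37 °C. Solubilisation used 0.8% NP40 with benzonase for 60 min at 4 °C, followed by ultracentrifugation and TMT labelling of the supernatant for LC-MS/MS. After vsn normalisation of intensities, each value is the fold change against the detergent-processed vehicle within each replicate, across three independent experiments.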", "values": [
      {"target": "ARGLU1 (UniProt Q9NWB6)", "NP40-soluble protein abundance": "1.72 ± 0.14"},
      {"target": "UniProt Q9NVR5", "NP40-soluble protein abundance": "0.965 ± 0.028"},
      {"target": "MRPL16 (UniProt Q9NX20)", "NP40-soluble protein abundance": "1.17 ± 0.12"},
      {"target": "ZNF48 (UniProt Q96MX3)", "sequence (Q96MX3 whole entry)": "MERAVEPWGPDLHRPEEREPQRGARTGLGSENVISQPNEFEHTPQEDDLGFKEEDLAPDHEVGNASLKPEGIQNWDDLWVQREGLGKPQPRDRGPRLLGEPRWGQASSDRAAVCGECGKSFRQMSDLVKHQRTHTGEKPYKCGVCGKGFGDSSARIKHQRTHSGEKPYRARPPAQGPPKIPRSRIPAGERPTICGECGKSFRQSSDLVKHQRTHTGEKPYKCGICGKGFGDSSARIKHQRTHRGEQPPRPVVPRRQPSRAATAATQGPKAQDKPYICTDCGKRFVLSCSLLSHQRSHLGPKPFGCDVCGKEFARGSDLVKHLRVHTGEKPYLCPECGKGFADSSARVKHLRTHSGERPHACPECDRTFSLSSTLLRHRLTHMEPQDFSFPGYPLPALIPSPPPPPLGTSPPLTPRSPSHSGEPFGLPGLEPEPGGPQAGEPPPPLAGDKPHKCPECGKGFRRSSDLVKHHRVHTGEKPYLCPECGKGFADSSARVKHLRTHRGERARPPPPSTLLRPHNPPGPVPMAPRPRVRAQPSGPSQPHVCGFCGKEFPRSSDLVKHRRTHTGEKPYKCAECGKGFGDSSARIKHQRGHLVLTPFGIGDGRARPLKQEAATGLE", "NP40-soluble protein abundance": "1.11 ± 0.069"},
      {"target": "UniProt Q8WX93|Q8WX93-3|Q8WX93-4|Q8WX93-5|Q8WX93-8", "NP40-soluble protein abundance": "0.978 ± 0.024"},
      {"target": "UniProt Q9H6R4|Q9H6R4-4|A0A0A0MRW6|Q9H6R4-2", "sequence (Q9H6R4 whole entry, one chain of several)": "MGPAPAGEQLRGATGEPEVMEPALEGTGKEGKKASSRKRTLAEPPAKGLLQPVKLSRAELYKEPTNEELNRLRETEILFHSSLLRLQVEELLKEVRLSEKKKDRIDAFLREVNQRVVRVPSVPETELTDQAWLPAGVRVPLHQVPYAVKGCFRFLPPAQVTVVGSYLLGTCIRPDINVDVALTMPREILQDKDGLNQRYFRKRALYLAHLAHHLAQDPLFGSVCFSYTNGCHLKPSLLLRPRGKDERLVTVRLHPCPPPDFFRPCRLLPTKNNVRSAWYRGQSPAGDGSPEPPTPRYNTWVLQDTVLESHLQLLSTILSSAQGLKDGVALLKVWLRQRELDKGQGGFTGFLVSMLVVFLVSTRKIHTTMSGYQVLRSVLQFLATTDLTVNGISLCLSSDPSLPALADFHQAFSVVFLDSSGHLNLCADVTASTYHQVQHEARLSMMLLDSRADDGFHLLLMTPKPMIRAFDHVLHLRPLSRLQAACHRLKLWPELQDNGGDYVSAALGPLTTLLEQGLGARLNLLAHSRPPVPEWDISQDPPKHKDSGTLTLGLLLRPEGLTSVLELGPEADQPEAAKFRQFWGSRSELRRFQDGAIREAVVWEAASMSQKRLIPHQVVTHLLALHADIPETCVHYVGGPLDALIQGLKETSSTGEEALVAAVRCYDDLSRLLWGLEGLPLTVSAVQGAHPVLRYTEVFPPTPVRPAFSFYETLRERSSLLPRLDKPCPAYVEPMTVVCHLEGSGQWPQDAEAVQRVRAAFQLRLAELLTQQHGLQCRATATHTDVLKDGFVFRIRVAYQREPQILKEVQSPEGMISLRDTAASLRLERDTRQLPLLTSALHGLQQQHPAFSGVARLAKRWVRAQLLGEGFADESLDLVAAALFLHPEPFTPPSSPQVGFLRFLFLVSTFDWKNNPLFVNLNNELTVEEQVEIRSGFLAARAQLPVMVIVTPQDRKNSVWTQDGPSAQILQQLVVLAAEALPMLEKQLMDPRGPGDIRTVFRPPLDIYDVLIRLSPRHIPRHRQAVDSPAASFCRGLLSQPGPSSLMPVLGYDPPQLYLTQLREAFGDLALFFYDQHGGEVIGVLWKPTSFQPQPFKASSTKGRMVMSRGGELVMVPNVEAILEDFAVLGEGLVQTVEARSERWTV", "NP40-soluble protein abundance": "1.08 ± 0.049"},
      {"target": "LUC7L (UniProt Q9NQ29)", "sequence (Q9NQ29 whole entry)": "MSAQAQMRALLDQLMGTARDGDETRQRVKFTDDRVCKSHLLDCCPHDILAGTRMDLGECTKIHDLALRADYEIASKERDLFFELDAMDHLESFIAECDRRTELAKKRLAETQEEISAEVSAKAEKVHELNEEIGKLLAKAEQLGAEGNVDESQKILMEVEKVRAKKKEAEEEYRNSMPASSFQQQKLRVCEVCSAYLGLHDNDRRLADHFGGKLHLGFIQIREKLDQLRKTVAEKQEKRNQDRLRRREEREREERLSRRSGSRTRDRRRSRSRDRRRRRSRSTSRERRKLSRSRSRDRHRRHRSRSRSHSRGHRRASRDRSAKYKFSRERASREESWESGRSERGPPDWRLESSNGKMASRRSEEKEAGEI", "NP40-soluble protein abundance": "2.7 ± 0.14"},
      {"target": "EIF2AK4 (UniProt Q9P2K8)", "sequence (Q9P2K8 whole entry)": "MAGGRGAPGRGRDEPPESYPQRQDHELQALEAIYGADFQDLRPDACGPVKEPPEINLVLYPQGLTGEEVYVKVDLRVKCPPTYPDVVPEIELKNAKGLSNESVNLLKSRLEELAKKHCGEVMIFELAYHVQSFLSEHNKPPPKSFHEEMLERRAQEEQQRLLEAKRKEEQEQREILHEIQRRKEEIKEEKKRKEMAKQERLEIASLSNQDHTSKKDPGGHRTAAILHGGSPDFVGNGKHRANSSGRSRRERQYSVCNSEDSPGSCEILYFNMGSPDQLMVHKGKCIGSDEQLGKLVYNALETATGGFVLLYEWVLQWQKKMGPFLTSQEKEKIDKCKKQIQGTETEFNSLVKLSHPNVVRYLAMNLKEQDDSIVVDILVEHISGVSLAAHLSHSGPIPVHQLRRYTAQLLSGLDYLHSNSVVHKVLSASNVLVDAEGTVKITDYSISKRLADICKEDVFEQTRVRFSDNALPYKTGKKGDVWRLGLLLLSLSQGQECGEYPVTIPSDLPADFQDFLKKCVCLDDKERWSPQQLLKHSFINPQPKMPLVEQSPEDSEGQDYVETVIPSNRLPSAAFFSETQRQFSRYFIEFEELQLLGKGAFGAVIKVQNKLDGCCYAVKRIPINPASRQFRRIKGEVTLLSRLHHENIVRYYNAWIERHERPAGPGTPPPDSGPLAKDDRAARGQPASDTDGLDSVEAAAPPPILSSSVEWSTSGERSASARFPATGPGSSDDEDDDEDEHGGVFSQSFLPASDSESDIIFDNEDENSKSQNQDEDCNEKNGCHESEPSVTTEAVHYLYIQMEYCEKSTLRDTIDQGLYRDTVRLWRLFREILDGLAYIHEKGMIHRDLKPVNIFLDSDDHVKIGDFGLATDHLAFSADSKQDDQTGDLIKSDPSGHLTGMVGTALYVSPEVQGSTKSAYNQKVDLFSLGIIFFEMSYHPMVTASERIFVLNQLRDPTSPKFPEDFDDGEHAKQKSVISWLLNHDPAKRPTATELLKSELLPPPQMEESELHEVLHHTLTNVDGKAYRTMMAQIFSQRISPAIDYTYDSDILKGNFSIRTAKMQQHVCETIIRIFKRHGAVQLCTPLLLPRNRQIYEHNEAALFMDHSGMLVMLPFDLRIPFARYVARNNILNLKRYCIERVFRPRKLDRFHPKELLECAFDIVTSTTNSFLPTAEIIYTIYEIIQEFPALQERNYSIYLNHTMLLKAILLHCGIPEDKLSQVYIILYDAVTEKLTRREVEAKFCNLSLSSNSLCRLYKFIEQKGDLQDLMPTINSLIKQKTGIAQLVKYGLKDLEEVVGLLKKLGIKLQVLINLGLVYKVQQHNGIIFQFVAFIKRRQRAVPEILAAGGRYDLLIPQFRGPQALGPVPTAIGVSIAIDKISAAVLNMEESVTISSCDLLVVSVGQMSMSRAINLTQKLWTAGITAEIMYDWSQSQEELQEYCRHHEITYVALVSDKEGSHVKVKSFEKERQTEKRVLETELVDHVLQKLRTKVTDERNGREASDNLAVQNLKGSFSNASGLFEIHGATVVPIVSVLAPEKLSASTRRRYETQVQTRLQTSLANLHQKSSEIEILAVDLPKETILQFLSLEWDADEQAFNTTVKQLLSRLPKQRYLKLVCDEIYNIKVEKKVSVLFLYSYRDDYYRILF", "NP40-soluble protein abundance": "1.04 ± 0.096"},
      {"target": "UniProt Q9NUQ7|D6RA67", "NP40-soluble protein abundance": "1.09 ± 0.15"},
      {"target": "UniProt Q9UEY8|Q9UEY8-2", "NP40-soluble protein abundance": "1.01 ± 0.019"},
      {"target": "PNPLA2 (UniProt Q96AD5)", "NP40-soluble protein abundance": "1.04 ± 0.047"},
      {"target": "PECR (UniProt Q9BY49)", "NP40-soluble protein abundance": "0.965 ± 0.093"},
      {"target": "SENP8 (UniProt Q96LD8)", "sequence (Q96LD8 whole entry)": "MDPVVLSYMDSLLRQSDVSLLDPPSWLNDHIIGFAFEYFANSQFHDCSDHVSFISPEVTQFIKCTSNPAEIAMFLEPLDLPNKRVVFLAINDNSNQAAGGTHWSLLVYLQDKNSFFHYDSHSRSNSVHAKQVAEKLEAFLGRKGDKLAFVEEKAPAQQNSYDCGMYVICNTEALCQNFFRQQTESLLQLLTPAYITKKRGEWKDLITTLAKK", "NP40-soluble protein abundance": "0.97 ± 0.057"},
      {"target": "UniProt Q9BWW4|Q9BWW4-2|Q9BWW4-3", "NP40-soluble protein abundance": "1.05 ± 0.11"},
      {"target": "ARMC1 (UniProt Q9NVT9)", "NP40-soluble protein abundance": "0.913 ± 0.046"},
      {"target": "DDX23 (UniProt Q9BUQ8)", "NP40-soluble protein abundance": "1.14 ± 0.052"},
      {"target": "UniProt Q9H0S4|Q9H0S4-2", "NP40-soluble protein abundance": "1.18 ± 0.12"},
      {"target": "PGAM5 (UniProt Q96HS1)", "NP40-soluble protein abundance": "1.1 ± 0.037"},
      {"target": "UniProt Q9NUL5", "NP40-soluble protein abundance": "0.948 ± 0.041"},
      {"target": "RDH14 (UniProt Q9HBH5)", "NP40-soluble protein abundance": "0.997 ± 0.049"},
      {"target": "UniProt Q9UG63|Q9UG63-2", "NP40-soluble protein abundance": "1.09 ± 0.033"},
      {"target": "MECR (UniProt Q9BV79)", "NP40-soluble protein abundance": "0.969 ± 0.013"},
      {"target": "UniProt Q9BTT6", "NP40-soluble protein abundance": "0.931 ± 0.073"},
      {"target": "CCDC124 (UniProt Q96CT7)", "NP40-soluble protein abundance": "1.08 ± 0.15"},
      {"target": "FUT8 (UniProt Q9BYC5)", "NP40-soluble protein abundance": "1 ± 0.035"},
      {"target": "TDP1 (UniProt Q9NUW8)", "NP40-soluble protein abundance": "1.02 ± 0.032"},
      {"target": "UniProt Q9NUL3-3|Q9NUL3-8|A0A0A0MTD1|E7EPX0|E7EVJ4|F8VPI7|A0A0A0MTC5|E9PH62|Q9NUL3|Q9NUL3-2", "NP40-soluble protein abundance": "0.971 ± 0.048"},
      {"target": "UniProt Q9HCM7", "sequence (Q9HCM7 whole entry)": "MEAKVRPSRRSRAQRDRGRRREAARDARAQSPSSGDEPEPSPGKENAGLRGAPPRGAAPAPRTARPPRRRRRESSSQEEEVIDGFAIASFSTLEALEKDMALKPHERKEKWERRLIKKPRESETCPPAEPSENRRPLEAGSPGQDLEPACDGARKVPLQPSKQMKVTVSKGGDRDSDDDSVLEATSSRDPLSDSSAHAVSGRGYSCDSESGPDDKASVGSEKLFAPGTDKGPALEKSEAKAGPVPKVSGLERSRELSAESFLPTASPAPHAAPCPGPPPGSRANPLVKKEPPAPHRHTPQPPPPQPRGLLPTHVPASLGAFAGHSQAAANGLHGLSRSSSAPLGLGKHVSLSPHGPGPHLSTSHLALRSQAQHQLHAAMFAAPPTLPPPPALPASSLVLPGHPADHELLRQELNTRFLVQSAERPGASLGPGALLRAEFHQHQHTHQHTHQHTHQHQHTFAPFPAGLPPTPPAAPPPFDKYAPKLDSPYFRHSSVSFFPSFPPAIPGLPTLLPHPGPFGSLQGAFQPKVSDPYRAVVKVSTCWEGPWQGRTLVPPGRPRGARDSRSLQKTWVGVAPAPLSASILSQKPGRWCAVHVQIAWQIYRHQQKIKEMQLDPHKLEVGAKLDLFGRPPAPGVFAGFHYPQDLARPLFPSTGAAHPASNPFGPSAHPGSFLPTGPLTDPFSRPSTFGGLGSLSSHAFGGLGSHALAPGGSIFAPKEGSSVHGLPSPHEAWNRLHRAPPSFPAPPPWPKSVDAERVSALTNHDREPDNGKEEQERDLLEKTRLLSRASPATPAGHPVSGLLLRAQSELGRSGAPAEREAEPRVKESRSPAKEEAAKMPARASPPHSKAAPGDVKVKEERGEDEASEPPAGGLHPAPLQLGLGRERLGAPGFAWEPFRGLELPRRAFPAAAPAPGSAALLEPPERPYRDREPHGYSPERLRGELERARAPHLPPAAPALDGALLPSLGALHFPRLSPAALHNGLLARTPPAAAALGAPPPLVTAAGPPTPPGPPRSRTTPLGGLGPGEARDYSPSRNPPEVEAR", "NP40-soluble protein abundance": "1.71 ± 0.25"},
      {"target": "DNAJC9 (UniProt Q8WXX5)", "NP40-soluble protein abundance": "1.04 ± 0.024"},
      {"target": "UniProt Q9NVI7-2", "NP40-soluble protein abundance": "1.54 ± 0.05"},
      {"target": "UniProt Q96KB5|Q96KB5-2", "NP40-soluble protein abundance": "1 ± 0.038"}
    ]},
    {"compound": "Nc1ncnc2c1ncn2[C@@H]1O[C@H](COP(=O)(O)OP(=O)(O)OP(=O)(O)O)[C@@H](O)[C@H]1O [adenosine triphosphate]", "experiment": "NP40-soluble protein abundance relative to vehicle (solubility fold change) (ratio); higher = more soluble protein in presence of ATP", "conditions": "concentration: 2mM", "summary_of_the_method": "as §1", "values": [
      {"target": "ARGLU1 (UniProt Q9NWB6)", "NP40-soluble protein abundance": "1.86 ± 0.18"},
      {"target": "UniProt Q9NVR5", "NP40-soluble protein abundance": "0.98 ± 0.039"},
      {"target": "MRPL16 (UniProt Q9NX20)", "NP40-soluble protein abundance": "1.08 ± 0.11"},
      {"target": "ZNF48 (UniProt Q96MX3)", "NP40-soluble protein abundance": "1.13 ± 0.034"},
      {"target": "UniProt Q8WX93|Q8WX93-3|Q8WX93-4|Q8WX93-5|Q8WX93-8", "NP40-soluble protein abundance": "0.966 ± 0.046"},
      {"target": "UniProt Q9H6R4|Q9H6R4-4|A0A0A0MRW6|Q9H6R4-2", "NP40-soluble protein abundance": "1.03 ± 0.018"},
      {"target": "LUC7L (UniProt Q9NQ29)", "NP40-soluble protein abundance": "2.9 ± 0.11"},
      {"target": "EIF2AK4 (UniProt Q9P2K8)", "NP40-soluble protein abundance": "1.02 ± 0.078"},
      {"target": "UniProt Q9NUQ7|D6RA67", "NP40-soluble protein abundance": "1.07 ± 0.13"},
      {"target": "UniProt Q9UEY8|Q9UEY8-2", "NP40-soluble protein abundance": "1.02 ± 0.018"},
      {"target": "PNPLA2 (UniProt Q96AD5)", "NP40-soluble protein abundance": "1 ± 0.069"},
      {"target": "PECR (UniProt Q9BY49)", "NP40-soluble protein abundance": "0.966 ± 0.037"},
      {"target": "SENP8 (UniProt Q96LD8)", "NP40-soluble protein abundance": "0.942 ± 0.032"},
      {"target": "UniProt Q9BWW4|Q9BWW4-2|Q9BWW4-3", "NP40-soluble protein abundance": "0.958 ± 0.12"},
      {"target": "ARMC1 (UniProt Q9NVT9)", "NP40-soluble protein abundance": "0.946 ± 0.018"},
      {"target": "DDX23 (UniProt Q9BUQ8)", "NP40-soluble protein abundance": "1.23 ± 0.1"},
      {"target": "UniProt Q9H0S4|Q9H0S4-2", "NP40-soluble protein abundance": "1.23 ± 0.072"},
      {"target": "PGAM5 (UniProt Q96HS1)", "NP40-soluble protein abundance": "1.14 ± 0.083"},
      {"target": "UniProt Q9NUL5", "NP40-soluble protein abundance": "0.972 ± 0.048"},
      {"target": "RDH14 (UniProt Q9HBH5)", "NP40-soluble protein abundance": "1.01 ± 0.0098"},
      {"target": "UniProt Q9UG63|Q9UG63-2", "NP40-soluble protein abundance": "1.15 ± 0.039"},
      {"target": "MECR (UniProt Q9BV79)", "NP40-soluble protein abundance": "0.959 ± 0.056"},
      {"target": "UniProt Q9BTT6", "NP40-soluble protein abundance": "0.916 ± 0.081"},
      {"target": "CCDC124 (UniProt Q96CT7)", "NP40-soluble protein abundance": "1.14 ± 0.089"},
      {"target": "FUT8 (UniProt Q9BYC5)", "NP40-soluble protein abundance": "0.987 ± 0.052"},
      {"target": "TDP1 (UniProt Q9NUW8)", "NP40-soluble protein abundance": "1.02 ± 0.046"},
      {"target": "UniProt Q9NUL3-3|Q9NUL3-8|A0A0A0MTD1|E7EPX0|E7EVJ4|F8VPI7|A0A0A0MTC5|E9PH62|Q9NUL3|Q9NUL3-2", "NP40-soluble protein abundance": "1.11 ± 0.13"},
      {"target": "UniProt Q9HCM7", "NP40-soluble protein abundance": "1.84 ± 0.31"},
      {"target": "DNAJC9 (UniProt Q8WXX5)", "NP40-soluble protein abundance": "1.13 ± 0.012"},
      {"target": "UniProt Q9NVI7-2", "NP40-soluble protein abundance": "1.64 ± 0.086"},
      {"target": "UniProt Q96KB5|Q96KB5-2", "NP40-soluble protein abundance": "0.98 ± 0.051"}
    ]},
    {"compound": "Nc1ncnc2c1ncn2[C@@H]1O[C@H](COP(=O)(O)OP(=O)(O)OP(=O)(O)O)[C@@H](O)[C@H]1O [adenosine triphosphate]", "experiment": "NP40-soluble protein abundance relative to vehicle (solubility fold change) (ratio); higher = more soluble protein in presence of ATP", "conditions": "concentration: 4mM", "summary_of_the_method": "as §1", "values": [
      {"target": "ARGLU1 (UniProt Q9NWB6)", "NP40-soluble protein abundance": "2.03 ± 0.26"},
      {"target": "UniProt Q9NVR5", "NP40-soluble protein abundance": "1 ± 0.047"},
      {"target": "MRPL16 (UniProt Q9NX20)", "NP40-soluble protein abundance": "1.06 ± 0.16"},
      {"target": "ZNF48 (UniProt Q96MX3)", "NP40-soluble protein abundance": "1.21 ± 0.077"},
      {"target": "UniProt Q8WX93|Q8WX93-3|Q8WX93-4|Q8WX93-5|Q8WX93-8", "NP40-soluble protein abundance": "1.01 ± 0.026"},
      {"target": "UniProt Q9H6R4|Q9H6R4-4|A0A0A0MRW6|Q9H6R4-2", "NP40-soluble protein abundance": "1.28 ± 0.027"},
      {"target": "LUC7L (UniProt Q9NQ29)", "NP40-soluble protein abundance": "2.86 ± 0.17"},
      {"target": "EIF2AK4 (UniProt Q9P2K8)", "NP40-soluble protein abundance": "1.02 ± 0.071"},
      {"target": "UniProt Q9NUQ7|D6RA67", "NP40-soluble protein abundance": "1.05 ± 0.093"},
      {"target": "UniProt Q9UEY8|Q9UEY8-2", "NP40-soluble protein abundance": "1.01 ± 0.014"},
      {"target": "PNPLA2 (UniProt Q96AD5)", "NP40-soluble protein abundance": "1.02 ± 0.064"},
      {"target": "PECR (UniProt Q9BY49)", "NP40-soluble protein abundance": "0.994 ± 0.073"},
      {"target": "SENP8 (UniProt Q96LD8)", "NP40-soluble protein abundance": "0.943 ± 0.014"},
      {"target": "UniProt Q9BWW4|Q9BWW4-2|Q9BWW4-3", "NP40-soluble protein abundance": "0.933 ± 0.12"},
      {"target": "ARMC1 (UniProt Q9NVT9)", "NP40-soluble protein abundance": "0.876 ± 0.024"},
      {"target": "DDX23 (UniProt Q9BUQ8)", "NP40-soluble protein abundance": "1.38 ± 0.13"},
      {"target": "UniProt Q9H0S4|Q9H0S4-2", "NP40-soluble protein abundance": "1.44 ± 0.03"},
      {"target": "PGAM5 (UniProt Q96HS1)", "NP40-soluble protein abundance": "1.3 ± 0.06"},
      {"target": "UniProt Q9NUL5", "NP40-soluble protein abundance": "0.921 ± 0.029"},
      {"target": "RDH14 (UniProt Q9HBH5)", "NP40-soluble protein abundance": "1.03 ± 0.043"},
      {"target": "UniProt Q9UG63|Q9UG63-2", "NP40-soluble protein abundance": "1.42 ± 0.019"},
      {"target": "MECR (UniProt Q9BV79)", "NP40-soluble protein abundance": "0.964 ± 0.037"},
      {"target": "UniProt Q9BTT6", "NP40-soluble protein abundance": "0.945 ± 0.049"},
      {"target": "CCDC124 (UniProt Q96CT7)", "NP40-soluble protein abundance": "1.3 ± 0.2"},
      {"target": "FUT8 (UniProt Q9BYC5)", "NP40-soluble protein abundance": "1.02 ± 0.025"},
      {"target": "TDP1 (UniProt Q9NUW8)", "NP40-soluble protein abundance": "0.983 ± 0.063"},
      {"target": "UniProt Q9NUL3-3|Q9NUL3-8|A0A0A0MTD1|E7EPX0|E7EVJ4|F8VPI7|A0A0A0MTC5|E9PH62|Q9NUL3|Q9NUL3-2", "NP40-soluble protein abundance": "1.02 ± 0.057"},
      {"target": "UniProt Q9HCM7", "NP40-soluble protein abundance": "2.2 ± 0.52"},
      {"target": "DNAJC9 (UniProt Q8WXX5)", "NP40-soluble protein abundance": "1.34 ± 0.04"},
      {"target": "UniProt Q9NVI7-2", "NP40-soluble protein abundance": "1.8 ± 0.086"},
      {"target": "UniProt Q96KB5|Q96KB5-2", "NP40-soluble protein abundance": "0.964 ± 0.031"}
    ]}
  ]
}
